Bioassay records: PubChem BioAssay, Johns Hopkins Ion Channel Center
KCNQ2 block – inhibitors of rat KCNQ2 potassium channel; AID 2156; 310,000 tested, 1.1% active; B-score at 10 µM; CHO-K1 KCNQ2, FluxOR thallium flux, 20 min; hits give low values; O88943;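 active = fluorescence ratio B-score at most minus 3 library SDs, with starting brightness B-score within 2 library SDs, cut at about -5.5 in these data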
KCNQ2 enhance – KCNQ2 (rat) channel potentiation | O88943 | CHO-K1 KCNQ2, FluxOR thallium flux fluorescence; hits give high values | B-score at 10 µM | 310,000 tested, 0.54% active | AID 2239;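 active = fluorescence ratio B-score at least 3 SD of library B-scores, with initial fluorescence B-score within 3 of them, cut at about 5.3 in these data; same plate scores as AID 2156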;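 note: B-score of peak minus minimum over baseline fluorescence ratio after K+ and Tl+ stimulus; positive B-score means potentiation of KCNQ2 with more thallium influx and brighter signal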
Kir21 confirm – confirmation of mouse Kir2.1 potassium channel inhibitors; shares compounds with KCNQ2 enhance; Kir2.1-expressing cells, FluxOR thallium flux fluorescence; hits give low values; Tl flux remaining, % of negative control (hits give low values), % at 10 µM; 2,300 tested, 41% active; AID 2032;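 active = Primary-screen hit whose thallium flux fell at least 3 control SD below untreated wells in both duplicates, with normal baseline fluorescence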
HEK293 ctr – parental HEK293 activity in Kir2.1 inhibitor counter-screen. FluxOR signal as % of negative control (100 = no effect), % at 10 µM. AID 2105. parental HEK293 cells, FluxOR thallium flux fluorescence; 0% = unstimulated blank wells. shares compounds with KCNQ2 enhance. 2,300 tested, 19% active;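 active = dye signal at least 3 control SD above or below untreated wells in both duplicates, raw fluorescence within 3, either direction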;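 note: percent is based on the flux ratio of peak minus minimum fluorescence over baseline F0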
CHO-K1 Tl ctr – parental CHO-K1 activity in KCNQ2 potentiator counter-screen. shares compounds with KCNQ2 enhance. parental CHO-K1 cells, FluxOR thallium flux fluorescence; zero = vehicle mean+3SD, 100% = vehicle-minus-blank window. activity increase over 3SD of controls, % at 10 µM. 1,200 tested, 43% active. AID 2282;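 active = signal rise of at least 3 SD above the untreated control mean, in both duplicate wells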;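 note: counter screen of KCNQ2 potentiator hits so any rise reflects channel-independent effects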
KCNQ1 sel pot – selectivity of KCNQ2 potentiators: effect on human KCNQ1. activation over 3SD threshold, % at 10 µM. shares compounds with KCNQ2 enhance. CHO KCNQ1 stable, FluxOR thallium flux fluorescence; beyond 3SD, as % of vehicle-control signal. 1,200 tested, 28% active;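 active = fluorescence ratio rise of at least 3 SD of vehicle wells above their mean, in both replicate wells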
KCNQ2 pot confirm – rat KCNQ2 channel potentiator confirmation; shares compounds with KCNQ2 enhance; CHO-KCNQ2 cells, FluxOR thallium flux fluorescence; potentiation, less the hit threshold, % at 10 µM; 1,200 tested, 68% active; AID 2287;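 active = fluorescence ratio rising 3 SD or more over the vehicle control mean in both replicates, plus primary screen hit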;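 note: peak minus minimum thallium fluorescence divided by baseline after K/Tl stimulus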
Kir2-1 sel – mouse Kir2.1 off-target activity of KCNQ2 potentiators; shares compounds with KCNQ2 enhance; HEK293 Kir2.1, FluxOR thallium flux fluorescence; activity over 3SD threshold, % at 10 µM; 1,200 tested, 2% active; AID 2345;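 active = fluorescence ratio rise of at least 3 SD above the vehicle-control mean, seen in both replicates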
KCNQ2 W236L MoA – potentiates the retigabine-insensitive rat KCNQ2 W236L mutant channel. CHO KCNQ2-W236L, automated patch clamp current. 940 tested, 10% active. current increase over 3SD of negative controls (%), hits give high values, % at 25 µM. AID 2558. shares compounds with KCNQ2 enhance;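 active = current increase at least 3 SD of the untreated controls above them in both duplicate recordings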
Large screens that a line does not name were inactive (follow-up assays come after a bar, where shown). Shown are actives, neighbours in structure and some others; about 1.6% of the full set was active somewhere.

CN1CCN(CC(=O)N2c3ccccc3C(C)(c3ccc(Cl)cc3)CC2(C)C)CC1 (stereo unspecified)	none
O=C(Oc1ccc(C(=S)N2CCOCC2)cc1)c1ccccc1F	none | Kir21 confirm 71% | HEK293 ctr inactive
Cc1ccc(C(=O)NCCN2C3=NC[C@@H](Cc4ccccc4)N3C[C@H]2Cc2ccc(O)cc2)cc1Br	none (no result: KCNQ2 enhance) | Kir21 confirm 54.5% | HEK293 ctr inactive
COc1ccc(C(OCC(O)CNCCc2ccc(S(N)(=O)=O)cc2)c2ccc(OC)cc2)cc1 (stereo unspecified)	none
CCCCSCCCNC(=O)Nc1cccc(OC)c1	KCNQ2 enhance 8.6 | Kir21 confirm inactive | HEK293 ctr inactive | CHO-K1 Tl ctr inactive | KCNQ1 sel pot inactive | KCNQ2 pot confirm 15 | Kir2-1 sel inactive | KCNQ2 W236L MoA inactive
CCOc1ccc2nc(SC3CC(=O)N(c4ccc(C)cc4)C3=O)sc2c1 (stereo unspecified)	none (no result: KCNQ2 enhance)
COc1ccc(S(=O)(=O)NNC(=O)C23CC4CC(CC(C4)C2)C3)cc1	none (no result: KCNQ2 enhance)
CNC(=O)CSc1nnc(-c2ccccc2F)n1CCc1ccccc1	none
CCCCCCOC(=O)C[N+](C)(C)CCOC1CC2CCC1(C)C2(C)C (stereo unspecified)	none (no result: KCNQ2 enhance) | Kir21 confirm 24% | HEK293 ctr inactive
CC(O)[C@@]1(O)CC[C@H]2[C@@H]3CC[C@H]4C[C@@H](O)CC[C@]4(C)C3=CC[C@@]21C (stereo partly specified)	none (no result: KCNQ2 enhance)
COc1ccc(OC)c2sc(N(CCCN(C)C)C(=O)CCS(=O)(=O)c3ccccc3)nc12	KCNQ2 enhance 9.9 | CHO-K1 Tl ctr inactive | KCNQ1 sel pot 68 | KCNQ2 pot confirm inactive | Kir2-1 sel inactive
O=C(NC(=S)Nc1nc2ccc(F)cc2s1)c1ccco1	KCNQ2 enhance 13 | Kir21 confirm inactive | HEK293 ctr inactive | CHO-K1 Tl ctr inactive | KCNQ1 sel pot inactive | KCNQ2 pot confirm 26 | Kir2-1 sel inactive | KCNQ2 W236L MoA inactive
COc1ccc(C(c2nnnn2Cc2ccccc2)N2CCN(c3nc4ccccc4s3)CC2)cc1OC (stereo unspecified)	none (no result: KCNQ2 enhance)
COc1cc(NC(=O)[C@@H](NC(=O)N2CCn3c2nc2ccccc23)C(C)C)cc(OC)c1	none (no result: KCNQ2 enhance)
Cn1cc(CC(=O)NCCCN2CCCC2=O)c2ccccc21	none
O=C(Nc1cccc(NC(=O)c2cccs2)c1)c1ccc2c(c1)OCCO2	none (no result: KCNQ2 enhance)
CCN1CCN(c2cc(C(C)C)nc3c(-c4ccccc4)c(C)nn23)CC1	none (no result: KCNQ2 enhance) | Kir21 confirm 60% | HEK293 ctr inactive
CCC(Oc1ccc(Br)cc1)C(=O)N1CCN(c2ncccn2)CC1 (stereo unspecified)	none (no result: KCNQ2 enhance)
c1ccc2c(c1)ncn2-c1ncnc2sc3c(c12)CCCC3	none
CC(C)CCNC(=O)C(=O)NCC1OCCCN1S(=O)(=O)c1cccs1 (stereo unspecified)	none
CN(Cc1ccccc1)c1ccc(C(CC(N)=O)NC(=O)c2ccccc2)cc1[N+](=O)[O-] (stereo unspecified)	none
Cc1ccc2c(c1C)OC(=O)CC2c1ccccc1 (stereo unspecified)	none (no result: KCNQ2 enhance)
CCc1cc(=O)n2[nH]c(-c3ccccc3)c(-c3ccccc3)c2n1	none
CCOC(=O)N1CCN(S(=O)(=O)c2c(C(=O)N3CCCCC3)c(C)n(C)c2C)CC1	none (no result: KCNQ2 enhance)
O=C1c2ccccc2C(=O)N1CC(O)CNc1ccc(Br)cc1 (stereo unspecified)	none (no result: KCNQ2 enhance)
CCc1ccc(O)c(N=Cc2cccc(C)c2O)c1	KCNQ2 enhance 7.5 | Kir21 confirm inactive | HEK293 ctr inactive | CHO-K1 Tl ctr inactive | KCNQ1 sel pot inactive | KCNQ2 pot confirm 17 | Kir2-1 sel inactive | KCNQ2 W236L MoA inactive
Cc1ccc(S(=O)(=O)NCc2ccc3[nH]c(C)cc3c2)cc1	none (no result: KCNQ2 enhance)
O=Cc1cc(Br)c(OC(=O)N2CCOCC2)c(Br)c1	none
Cc1[nH]n(-c2ccccc2)c(=O)c1S(=O)(=O)c1ccccc1	none (no result: KCNQ2 enhance) | Kir21 confirm 28% | HEK293 ctr inactive
